{"source": "PubChem BioAssay AID651814", "about": "(National Center for Advancing Translational Sciences (NCATS), 2012)", "note": "About 590 (28%) of roughly 2,100 compounds were called active. Roughly 42% stayed inconclusive and do not appear here. Calls come from the whole dose curve; as a rule, active = well fitted inhibition curve with a large enough effect; inconclusive = small, poorly fitted or top-dose-only effect; inactive = flat fitted curve, though single readings scatter. Some of the results follow. Potency is the fitted concentration of half-maximal effect."}
{"molecular_target": "DNA dC->dU-editing enzyme APOBEC-3F (Homo sapiens) (UniProt Q8IUX4)", "sequence (Q8IUX4 whole entry, looked up)": "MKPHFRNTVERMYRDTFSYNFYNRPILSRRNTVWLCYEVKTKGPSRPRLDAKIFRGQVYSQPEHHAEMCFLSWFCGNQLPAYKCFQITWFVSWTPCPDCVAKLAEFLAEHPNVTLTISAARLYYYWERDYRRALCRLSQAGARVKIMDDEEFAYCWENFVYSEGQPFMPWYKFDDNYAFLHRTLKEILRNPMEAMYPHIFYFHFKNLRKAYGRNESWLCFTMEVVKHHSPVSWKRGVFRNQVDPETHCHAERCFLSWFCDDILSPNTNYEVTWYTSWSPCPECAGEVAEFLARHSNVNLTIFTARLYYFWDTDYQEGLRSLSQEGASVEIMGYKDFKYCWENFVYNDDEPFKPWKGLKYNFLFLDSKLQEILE", "experiment": "qHTS for inhibitors of Vif-A3F interactions: Cherry picks; note: nearly all actives have a fitted effect of over 70% in size;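 for max response: % of control where 0% means no effect; active compounds raise eYFP fluorescence by blocking Vif-driven A3F loss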", "conditions": "HeLa A3F-eYFP + Vif (tagged APOBEC3F with the HIV-1 protein that degrades it), eYFP fluorescence, 24 h", "in_short": "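Read-out: yellow fluorescence (ex 488 nm, em 500-530 nm) by laser-scanning cytometer after 24 h compound exposure, several concentrations, at 37 deg C. Cells: HeLa line stably co-expressing Vif and C-terminally eYFP-tagged A3F; MG132 served as positive control.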"}
{"smiles": "COc1ccc2oc(=Nc3ccccc3)c(-c3nc4ccccc4[nH]3)cc2c1", "max response": "-13% (inactive)"}
{"smiles": "COc1ccc(/C=C2\\C(=O)NC(=S)N2C(=O)c2ccc(F)cc2)cc1", "Potency": "13 µM (active)"}
{"smiles": "COc1ccccc1OCC(=O)NNC(=O)Nc1ccc(Cl)cc1", "Potency": "14 µM (active)"}
{"smiles": "N#Cc1c(C(F)(F)F)cc(-c2ccco2)nc1SCc1ccccn1", "Potency": "10.3 µM (active)"}
{"smiles": "Cc1ccccc1NCC(=O)N=Nc1c(O)[nH]c2ccc([N+](=O)[O-])cc12", "max response": "-1.42% (inactive)"}
{"smiles": "COc1cc(N2CCCC2)c(OC)cc1/C=C(/C#N)c1ccc(Br)cc1", "Potency": "7.31 µM (active)"}
{"smiles": "COC(=O)c1sccc1S(=O)(=O)N(CC(=O)Nc1cc(F)ccc1F)c1ccc(C)c(C)c1", "max response": "4.72% (inactive)"}
{"smiles": "CCc1ccc(N=Nc2ccc(O)c3[nH]cnc23)cc1", "Potency": "13 µM (active)"}
{"smiles": "CN(C)c1ccc(/C=C/c2nc3ccccc3c(=O)[nH]2)cc1", "max response": "-19.3% (inactive)"}
{"smiles": "Cc1cc(C)c(S(=O)(=O)N2CCCCC2CCNC(=O)C(=O)NCc2ccco2)c(C)c1", "note": "(centres undefined)", "max response": "-24.9% (inactive)"}
{"smiles": "COc1ccc2o/c(=N/NC(=O)c3cccs3)c(C(N)=O)cc2c1", "Potency": "3.96 µM (active)"}
{"smiles": "N#Cc1c(Nc2ccccc2)[n+]([O-])c2ccc(Cl)cc2[n+]1[O-]", "max response": "-2.22% (inactive)"}
{"smiles": "Oc1ccc(C=NNC(=S)Nc2ccc(F)cc2)c(O)c1", "max response": "-2.9% (inactive)"}
{"smiles": "S=C(NN=Cc1ccccn1)Nc1ccccn1", "max response": "1.89% (inactive)"}
{"smiles": "Clc1ccc(/C=N/NC2=Nc3cccc4cccc2c34)cc1", "Potency": "14.6 µM (active)"}
{"smiles": "Cc1csc(NC(=O)CCC(=O)N(CC(=O)NC2CCCC2)Cc2ccccc2)n1", "max response": "0.176% (inactive)"}
{"smiles": "COc1ccc(C2CC(c3ccncc3)=NN2c2ccc(S(N)(=O)=O)cc2)cc1", "note": "(centres undefined)", "Potency": "16.4 µM (active)"}
{"smiles": "CCS(=O)(=O)N1N=C(c2ccc(C)cc2)CC1c1cc2ccc(OC)cc2nc1Cl", "note": "(centres undefined)", "max response": "-11.9% (inactive)"}
{"smiles": "C(=Cc1c[nH]c2ccccc12)c1nccc2ccccc12", "Potency": "20.6 µM (active)"}
{"smiles": "Cc1ccc2c(/C=C/c3c[nH]c4ccccc34)ccnc2c1C", "Potency": "14.6 µM (active)"}
{"smiles": "C(=C\\c1c[nH]c2ccccc12)/c1nccc2ccccc12", "Potency": "10.3 µM (active)"}
{"smiles": "c1ccc2c(c1)nc(N1CCOCC1)c1nnnn12", "max response": "-7.94% (inactive)"}
{"smiles": "O=C(Nc1ncccn1)c1ccc([N+](=O)[O-])o1", "max response": "-18.8% (inactive)"}
{"smiles": "N#CCc1ccc(NC(=O)/C=C/c2ccc([N+](=O)[O-])o2)cc1", "Potency": "4.11 µM (active)"}
{"smiles": "COC(=O)c1sc(NC(=O)c2ccc([N+](=O)[O-])o2)c(C#N)c1C", "max response": "-29.9% (inactive)"}
{"smiles": "CCOC(=O)CCc1ccc(NC(=O)/C=C/c2ccc([N+](=O)[O-])o2)cc1", "Potency": "8.2 µM (active)"}
{"smiles": "O=C1C(=Cc2ccccc2[N+](=O)[O-])Cc2ccccc21", "Potency": "18.4 µM (active)"}
{"smiles": "CCN1C/C(=C/c2cccc([N+](=O)[O-])c2)C(=O)/C(=C/c2cccc([N+](=O)[O-])c2)C1", "max response": "-17.2% (inactive)"}
{"smiles": "Nc1ccccc1C=C1Cc2ccccc2C1=O", "Potency": "11.6 µM (active)"}
{"smiles": "O=[N+]([O-])c1ccccc1C=NNC(=S)NN=Cc1ccccc1[N+](=O)[O-]", "max response": "-27.9% (inactive)"}
{"smiles": "CC(NC(=S)Nc1cccc(C(F)(F)F)c1)C(C)(C)C", "note": "(centres undefined)", "max response": "1.09% (inactive)"}
{"smiles": "Cc1[nH][nH]c(=O)c1C(c1c(C)[nH][nH]c1=O)c1cn(Cc2ccccc2Cl)c2ccccc12", "max response": "-24.8% (inactive)"}
{"smiles": "Cc1ccc2nc(/C(C#N)=C/c3ccc(O)c(O)c3)[nH]c2c1", "Potency": "15.8 µM (active)"}
{"smiles": "COc1cc(/C=C(\\C#N)c2nc3ccc(C)cc3[nH]2)ccc1OC(C)C", "Potency": "20.6 µM (active)"}
{"smiles": "C=CCNC(=S)N/N=C/c1ccc(C)cc1C", "max response": "-2.08% (inactive)"}
{"smiles": "CCN(CC)c1ccc(NC(=O)c2ccc(=O)[nH]c2)cc1S(=O)(=O)Nc1ccccc1OC", "max response": "-20.2% (inactive)"}
{"smiles": "O=C(N/N=C/c1c[nH]c2ccccc12)C1COc2ccccc2O1", "note": "(centres undefined)", "max response": "4.43% (inactive)"}
{"smiles": "O=[N+]([O-])c1ccc(N/N=C/c2c[nH]c3ccccc23)cc1", "Potency": "14.6 µM (active)"}
{"smiles": "COc1ccccc1NS(=O)(=O)c1cc([N+](=O)[O-])ccc1N/N=C/c1c[nH]c2ccccc12", "Potency": "13 µM (active)"}
{"smiles": "COc1ccccc1NS(=O)(=O)c1cc([N+](=O)[O-])ccc1N/N=C/c1c(C)[nH]c2ccccc12", "Potency": "1.98 µM (active)"}
{"smiles": "Cc1[nH]c2ccccc2c1/C=N/Nc1ccc([N+](=O)[O-])cc1", "Potency": "18.4 µM (active)"}
{"smiles": "Cc1cc(N2CCN(C)CC2)ccc1NC(=O)c1c2c(nc3ccccc13)CCN(Cc1ccccc1)C2", "max response": "-29.2% (inactive)"}
{"smiles": "Cc1sc2ncnc(N=Nc3c(O)[nH]c4ccccc34)c2c1C", "Potency": "13 µM (active)"}
{"smiles": "O=C(Nc1cc(F)cc(F)c1)c1ccc(NCCc2ccccc2)c([N+](=O)[O-])c1", "Potency": "20.6 µM (active)"}
{"smiles": "Cc1ccccc1NC(=O)c1sc2nc3c(c(-c4ccco4)c2c1N)CCC3", "max response": "-22.7% (inactive)"}
{"smiles": "C/C(=N\\NC(=O)c1cc(C)nc2ccccc12)c1ccncc1", "max response": "-5.92% (inactive)"}
{"smiles": "CCN(Cc1ccccc1)c1ccc(/C=C(\\C#N)c2ccccn2)cc1", "max response": "-7.46% (inactive)"}
{"smiles": "CCOc1ccccc1Nc1nnc(-c2cc3cc(OC)ccc3oc2=O)s1", "Potency": "7.31 µM (active)"}
{"smiles": "Oc1ccc(C2=NNC(=NCc3ccc4c(c3)OCO4)SC2)c(O)c1", "max response": "-25% (inactive)"}
{"smiles": "COC(=O)C1C2CC3c4[nH]c5cc(OC)ccc5c4CCN3CC2CC(OC2CCCCO2)C1OC", "note": "(centres undefined)", "max response": "-12.1% (inactive)"}
{"smiles": "CCOC(=O)c1ccc(NC(=O)CSc2nc(-c3cccs3)cc(C(F)(F)F)c2C#N)cc1", "Potency": "16.4 µM (active)"}
{"smiles": "CCN(CC)c1ccc2c(c1)oc(=O)c1c(Cl)cc(=O)oc12", "Potency": "20.6 µM (active)"}
{"smiles": "O=C(O)CSc1c2ccccc2cc2ccccc12", "max response": "-4.37% (inactive)"}
{"smiles": "Oc1sc(C=Nc2ccc(F)cc2)c2ccccc12", "Potency": "4.11 µM (active)"}
{"smiles": "CCCC(=O)NC(c1ccc(OC)cc1)c1ccc2cccnc2c1O", "note": "(centres undefined)", "max response": "0.49% (inactive)"}
{"smiles": "COc1cccc(NC(=O)Nc2nc(-c3ccc(OC)c(OC)c3)cs2)c1", "max response": "-25.2% (inactive)"}
{"smiles": "C=C(C(=O)c1ccccc1)C(C)C(=C)C(=O)c1ccccc1", "Potency": "12.5 µM (active)"}
{"smiles": "C=CCOC(=O)C1=C(C)NC(C)=C(C(=O)OCC=C)C1c1cn(-c2ccccc2)nc1-c1ccco1", "max response": "0.509% (inactive)"}
{"smiles": "COc1ccc2nc(C)cc(SCC(=O)N/N=C/c3cccc4ccccc34)c2c1", "Potency": "11.2 µM (active)"}
{"smiles": "Cc1ccc(-c2nc(SCCOc3ccccc3C)n3[nH]c(=O)cc3n2)cc1", "max response": "1.28% (inactive)"}
{"smiles": "CC(=O)Nc1ccc(Nc2c3c4c(cccc4n(C)c2=O)C(=O)c2ccccc2-3)cc1", "max response": "-27.5% (inactive)"}
{"smiles": "Cc1ccc(NC(=O)C2CCN(S(=O)(=O)c3ccc(Cl)c(C(F)(F)F)c3)CC2)nc1", "max response": "1.5% (inactive)"}
{"smiles": "O=C(Nc1ccccc1OC(=O)c1ccccc1)c1ccccc1", "Potency": "17.7 µM (active)"}
{"smiles": "O=c1[nH]c2ccccc2n2c(=S)[nH]nc12", "max response": "-3.48% (inactive)"}
{"smiles": "CCCN1C=CC(=CC=C(C#N)C#N)C=C1", "Potency": "15.8 µM (active)"}
{"smiles": "Cn1nnnc1SCc1nc2scc(-c3ccc(Cl)cc3)c2c(=O)[nH]1", "max response": "-13.9% (inactive)"}
{"smiles": "CN(C)c1ccc(C=C2SC(=S)N(Cc3ccco3)C2=O)cc1", "Potency": "4.98 µM (active)"}
{"smiles": "CN(C)c1ccc(/C=C/c2cc(/C=C/c3ccc(N(C)C)cc3)c3ccccc3n2)cc1", "Potency": "7.31 µM (active)"}
{"smiles": "Cn1c(=S)c2[nH]c(SCCN3CCCC3)nc2n(C)c1=O", "max response": "0.53% (inactive)"}
{"smiles": "NC(=S)N/N=C\\c1ccc(-c2cccc(Cl)c2Cl)o1", "max response": "-18.7% (inactive)"}
{"smiles": "Nc1c(C(=O)Nc2ccc(S(=O)(=O)N3CCCC3)cc2)sc2nc3cc4c(cc3cc12)CCC4", "Potency": "6.51 µM (active)"}
{"smiles": "Cc1ccc(/C(C#N)=C\\c2ccc(N3CCOCC3)o2)cc1", "Potency": "12.5 µM (active)"}
{"smiles": "CCN(CC)c1ccc(/C=C/c2cc(-c3ccccc3)c3ccccc3n2)cc1", "Potency": "5.59 µM (active)"}
{"smiles": "Cc1ccc(N2C(=O)c3cccc4c(N5CCN(C)CC5)ccc(c34)C2=O)c2cccnc12", "Potency": "17.7 µM (active)"}
{"smiles": "CC(=O)N1CCc2nc3sc(C(=O)c4ccc(F)cc4)c(N)c3c(C(F)(F)F)c2C1", "Potency": "20.6 µM (active)"}
{"smiles": "Cc1cc(/C=N/NC(=O)c2cc3ccccc3o2)c(C)n1C", "max response": "-15.8% (inactive)"}
{"smiles": "Cc1c(C)n(Cc2ccccc2)c2ccc(C(=O)NCc3ccco3)cc12", "max response": "-24.7% (inactive)"}
{"smiles": "CCOC(=O)c1ccc(N=Nc2c(C)c(C#N)c(O)[nH]c2=O)cc1", "max response": "-0.299% (inactive)"}
{"smiles": "C/C(=N\\NC(N)=S)C12CC3CC(CC(C3)C1)C2", "max response": "3.49% (inactive)"}
{"smiles": "CCN1CCc2c(sc(-n3cccc3)c2C(C)NC(=O)Nc2ccc(C(=O)OC)cc2)C1", "note": "(centres undefined)", "max response": "0.47% (inactive)"}
{"smiles": "CCOC(=O)c1ccc(NC(=S)Nc2cccc(C)n2)cc1", "max response": "-6.7% (inactive)"}
{"smiles": "COC(=O)c1sc(-c2cccs2)cc1NC(=O)/C=C/C(=O)O", "max response": "-22.3% (inactive)"}
{"smiles": "COCCN1C(=O)/C(=C/c2ccc(N3CCCC3)cc2)SC1=S", "Potency": "4.61 µM (active)"}
{"smiles": "COCCCNC(=S)N/N=C/c1ccc(OC)cc1", "max response": "-0.494% (inactive)"}
{"smiles": "COc1ccc2nc3ccccc3nc2c1NC(=O)c1ccc(Cl)cc1", "Potency": "16.4 µM (active)"}
{"smiles": "O=C1c2cccc3c(N4CCCCC4)ccc(c23)C(=O)N1c1ccc(O)cc1", "max response": "-17.3% (inactive)"}
{"smiles": "COc1ccc2nc3ccccc3nc2c1NC(=O)c1ccc(Br)cc1", "Potency": "18.4 µM (active)"}
{"smiles": "c1ccc2c(CCc3c[nH]c4ccccc34)ccnc2c1", "Potency": "20.6 µM (active)"}
{"smiles": "CCCn1c(C2CCCN2c2nc(-c3cccc(Br)c3)cs2)nc2ccccc21", "note": "(centres undefined)", "max response": "2.76% (inactive)"}
